# High-throughput results (PubChem BioAssay)
# Rows were chosen to be rich in hits. Some 1.7% of all compounds tested hit in one or more screens of this group.
# Giardia kill = Small Molecules that selectively kill Giardia lamblia: qHTS; Giardia lamblia trophozoite viability; AID 540267, 2011; activity change, % at 7.66 µM, hits read low; 340,000 compounds, 0.15% hits; in the data active = activity change below about -80%; inconclusive = between about -30% and that limit;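 note: parasites exposed to compound for two days anaerobically before the ATP read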
#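 Each well holds 100 Giardia trophozoites and compound. After two days (48 hrs) at 37 deg C in anaerobic conditions, ATP is quantified by luminescence.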
# USP1-UAF1 inh = Inhibitors of USP1/UAF1: Primary Screen. Ubiquitin carboxyl-terminal hydrolase 1 (Homo sapiens), O94782. recombinant USP1/UAF1, Ub-Rhodamine cleavage fluorescence. Potency, µM (top dose mostly 57.1 µM), most hits filed as inhibitors. 390,000 compounds, 0.23% hits; active = well fitted inhibition curve with a large enough effect; inconclusive = small, poorly fitted or top-dose-only effect; inactive = no such curve, though single readings can be large or run the other way; note: nearly all actives have a fitted effect of over 60% in size
#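 In this screen, compounds sit with the deubiquitinase complex (1nM) for 15 min at room temperature before Ub-Rho is added at 150nM final. Fluorescence rise is then followed for 6 reads every 60 seconds.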
# hERG WT inh = qHTS for Inhibitors of KCHN2 3.1: Wildtype qHTS. 340,000 compounds, 0.37% hits. activity change, % at 1.84 µM. U2OS, BacMam KCNH2, thallium flux FluxOr; active compounds read low. AID 720551, 2013. Voltage-gated inwardly rectifying potassium channel KCNH2 (Homo sapiens), Q12809;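 active = maximum activity change below -70%; inconclusive = maximum activity change between -70% and -50%; inactive = maximum activity change above -50%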
#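 U2OS cells were transduced with wild-type KCNH2 virus (2.03 x 10^8 / mL) for 4 h at room temperature, then cultured overnight at 37 C. Thallium flux was read with FluxOr dye. Rate constants were normalized to DMSO controls.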
# KCNH2 3.1 block = qHTS for Inhibitors of KCHN2 3.1: Mutant qHTS; Potassium voltage-gated channel subfamily H member 2, brain isoform KCNH2 3.1 (human); U2OS KCNH2 3.1, thallium flux FluxOr; active compounds read low; activity change, % (tested at about 1.8 µM); 340,000 compounds, 0.95% hits;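 active = maximum activity change below -70%; inconclusive = maximum activity change from -70% to -50%; inactive = maximum activity change above -50%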;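 note: thallium influx rate constant from kinetic fluorescence after stimulation buffer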
#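 Measured as rate of thallium-driven FluxOr signal in transduced U2OS cells carrying the 3.1 channel, read kinetically for 2 min upon stimulation; values are rate constants scaled to DMSO control wells.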
# FBPA coupling cs = qHTS Assay for Inhibitors of Fructose-1,6-bisphosphate Aldolase from Giardia Lamblia: Coupling assay counterscreen. 290,000 compounds, 0.67% hits. AID 2472, 2010. activity change, negative = inhibition, % at 58.2 µM, hits read low. coupling enzyme system counterscreen, AmpLite Red fluorescence; in the data active = activity change below about -30%
#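 Compounds tested against the coupling enzymes alone at 57.5 uM final; readout was AmpLite Red fluorescence (525/598 nm) after 20 min at RT.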
# Numbers stand for hits; n = inactive; u = inconclusive; x = no result given.
SMILES,Giardia kill,USP1-UAF1 inh,hERG WT inh,KCNH2 3.1 block,FBPA coupling cs
CC(C)COc1ccc(C(=O)N2CCN(CCc3ccccn3)CC2)cc1,x,n,x,x,x
Cc1nc2ccccn2c1C(=O)N/N=C/c1ccc([N+](=O)[O-])cc1,n,n,n,n,n
CCOC(=O)N1CCN(C(=O)c2ccc(CNS(=O)(=O)c3ccc(C)cc3)cc2)CC1,n,n,n,n,n
CC1CCCN(CC(O)COc2ccc(-c3ccccc3)cc2)C1 (configuration not stated),n,n,u,n,n
Cc1ccc2cc(C#N)c(N3CCCC3)nc2c1C,n,u,n,n,n
Cc1cc(C)cc(NC(=O)CCCn2c3ccccc3c(=O)c3ccccc32)c1,x,n,x,x,x
CN1CCN(c2ccc(NC(=O)c3ccc(-c4ccc(Cl)cc4)o3)cc2)CC1,n,u,n,-95,n
O=C(O)c1ccc2cccnc2n1,n,n,n,n,-39
C=CCn1cc(CN2CCC(C(=O)Nc3cccc(-c4cccc(Cl)c4)c3)CC2)c(C)n1,n,n,-99,-93,n
Cc1cccc([C@@H]2[C@@H]3C(=O)N(Cc4ccccc4)C(=O)[C@@H]3[C@]3(Cc4ccccc4)C(=O)N(c4cccc(Cl)c4)C(=O)N23)c1,n,n,n,n,x
O=C(c1ccc([N+](=O)[O-])o1)N1CCOCC1,u,n,n,n,n
CCOC(=O)c1c(-c2ccc(C)cc2)csc1NC(=O)/C(C#N)=C/c1ccc(O)c(OC)c1,n,u,n,n,n
CC1c2ccccc2N(S(=O)(=O)c2ccccc2)C1C (configuration not stated),n,n,n,n,x
Cc1ccc(Nc2nc3ccc(Cl)cc3n3cnnc23)cc1F,n,n,-127,n,n
O=C(NCc1ccco1)c1ccc([N+](=O)[O-])o1,-80.5,n,n,n,n
Cc1cc(C)c(CN2CCN(Cc3ccc(C)o3)C(CCO)C2)c(-n2cccn2)c1 (configuration not stated),n,n,n,-72,n
C[C@@H]1CCC(=O)N(C[C@@H](C)CSc2ccc(Br)cc2)CC1,n,u,n,-112.5,x
O=C(c1ccc2c(c1)OCO2)N1CCCN(C(=O)c2ccc3c(c2)OCO3)CC1,n,n,n,n,n
CCC(=O)N1c2ccccc2CC1C(=O)NCCN1CCN(c2cccc(C(F)(F)F)c2)CC1 (configuration not stated),x,n,x,x,x
O=C(c1cc(=O)[nH]c2ccccc12)N1CCN(S(=O)(=O)c2ccc(Cl)cc2)CC1,n,n,-115,n,x
O=C(O)c1ccc2c(c1)OCCOCCOCCOCCOCCO2,n,n,n,n,n
CCCCCCCNC(=O)C1(CC2CC(c3cccc(Br)c3)=NO2)CCN(C(=O)c2ccccc2)CC1 (configuration not stated),n,n,-70.5,u,x
COc1ccccc1/C=C/C(=O)NCc1cccnc1,n,n,n,-101,n
O=C(Nc1ccc2oc(-c3ccncc3)nc2c1)c1ccc([N+](=O)[O-])o1,-80.1,n,n,n,n
Oc1ccc(/C=N/Nc2cc(N3CCCC3)nc(N3CCCC3)n2)cc1,n,n,n,n,-44
SMILES,Giardia kill,USP1-UAF1 inh,hERG WT inh,KCNH2 3.1 block,FBPA coupling cs
CC(=O)c1ccc(NC(=O)CSc2nnc3ccc(-c4ccc(Br)cc4)nn23)cc1,x,n,x,x,x
COc1ccccc1C1C(C(N)=O)=C(C)Nc2nc(-c3ccccc3Cl)nn21 (configuration not stated),n,n,n,n,n
CCCCN(C)CCCNC(=O)C1CCC(CNS(=O)(=O)c2c(C)cc(C)cc2C)CC1 (configuration not stated),n,n,n,-76.6,n
COc1ccc(-c2nc3ccccc3o2)cc1NC(=O)COc1ccc(C(C)(C)C)cc1,n,n,x,x,x
c1ccc(COc2ccc(OCCCN3CCCC3)cc2)cc1,n,n,n,n,n
Cc1cccc(N2CCN(C(=O)c3cnn(-c4ccc(F)cc4F)c3C3CCN(C(=O)OC(C)(C)C)CC3)CC2)c1C,x,n,x,x,x
C/C(Cn1nnc([N+](=O)[O-])n1)=N\NC(=O)c1ccccc1Cl,u,n,n,n,-40.0
COc1cc(NC(=O)CCl)ccc(=O)c1,x,n,n,n,x
CN1C2=CC=CC=CC2=[N+](C)C12C([N+](=O)[O-])=CC(=[N+]([O-])[O-])C=C2[N+](=O)[O-] (configuration not stated),-93.8,n,n,n,n
Cc1cc(NC(=O)c2ccc(Cl)cc2)n(CCOC(=O)c2ccc(Cl)cc2)n1,n,n,-98,n,n
COc1ccc(N2CCN(C(=O)c3cc(-c4ccc(F)cc4)[nH]c3C)CC2)cc1,n,n,-88.3,-82.9,n
COc1ccc(C(=O)O)c(O)c1OC,x,x,x,x,n
CCOc1ccc(C(=O)Nc2ccc(NC(=O)c3ccco3)c(Cl)c2)cc1Br,n,n,n,-80.8,n
COCCn1c(=O)[nH]c2cc(C(=O)N3CCN(c4cc(C)ccc4C)CC3)ccc2c1=O,n,n,n,-80,n
O=C(O)c1cccc(NC2=C(n3nnc4ccccc43)C(=O)c3ccccc3C2=O)c1,n,28µM,n,n,-32
CC(C)Cn1cnc2c1c(=O)n(CC(=O)Nc1ccc3c(c1)OCO3)c(=O)n2Cc1ccccc1,n,n,-86,n,n
CCn1c2ccccc2c2nnc(SC3CCOC3=O)nc21 (configuration not stated),n,x,x,x,x
CCCn1c(C)nc2c(N(CCOC)CCOC)nc(C)nc21,x,x,x,x,n
Cc1cc(-c2nc3ncccc3o2)ccc1NC(=O)c1ccc([N+](=O)[O-])o1,n,n,n,n,x
